Some test systems named below: PLK2; PLK3; PLK4; PRKCD; PRKCE; PRKCH; PRKCI; PRKCQ; PRKD1; PRKD2.
Common to all, as to conditions: concentration: 1 μM,replicates: in singlicate; n = 1

Molecules are shown by their SMILES.
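Note: KINOMEscan kinase panel screen.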

On to `NC(=O)c1cc(-c2ccccc2)cc2c(C3CCNCC3)c[nH]c12` [GSK301362], for which the “%Inh” value in the assay on PLK2 amounted to 34%; in the assay with PLK3 it was 0%; in the assay with PLK4, 0%; in the assay on PRKCD, 40%; with PRKCE, 46%; in the assay on PRKCH, 71%. Further, the “%Inh” value came out at 35% with PRKCI, 64% in the assay on PRKCQ, 37% with PRKD1 and 2% with PRKD2.
As to `CC(C)N1C(=O)Cc2cc(Nc3ncc(C(F)(F)F)c(NCc4cccc(S(C)(=O)=O)c4)n3)ccc21`, the “%Inh” value in the assay with PLK2 worked out at 61%; in the assay on PLK3, 64%; in the assay with PLK4 it was 67%; in the assay on PRKCD, 0%; in the assay on PRKCE, 0%; in the assay with PRKCH it was 0%. Further, the “%Inh” value in the assay on PRKCI is on record as 0%; in the assay on PRKCQ it was 9%; with PRKD1 it was 0%; in the assay with PRKD2, 16%.
`COc1ccc(C[C@@H](CN)NC(=O)c2cc(Br)c(-c3ccnc4[nH]ccc34)s2)cc1.Cl.Cl` [GSK1389063]: the “%Inh” value with PLK2 came out at 27%; in the assay on PLK3, 27%; in the assay on PLK4 it was 34%; in the assay on PRKCD it was 99.8%; in the assay on PRKCE it was 98.2%; in the assay with PRKCH it was 99.4%. Further, the “%Inh” value with PRKCI was 56%; with PRKCQ it was 92.4%; with PRKD1 it was 83%; with PRKD2 it was 85%.
`CN(C)CCOc1ccc(-c2cc(-c3c[nH]nc3-c3ccccn3)ccn2)cc1` [GW835314]: the “%Inh” value in the assay on PLK2 is given as 21%; in the assay on PLK3, 0%; in the assay with PLK4 it was 2%; with PRKCD, 23%; in the assay with PRKCE, 11%; in the assay with PRKCH it was 8%. In addition, the “%Inh” value with PRKCI is reported as 14%; in the assay with PRKCQ, 100%; with PRKD1, 89%; with PRKD2, 96.1%.
Consider `CCN(CC)CCCCNc1ncc2cc(-c3c(Cl)cccc3Cl)c(NC(=O)NC(C)(C)C)nc2n1`, for which the “%Inh” value in the assay on PLK2 came to 5%; in the assay with PLK3 it was 7%; in the assay with PLK4, 13%; in the assay on PRKCD it was 22%; in the assay with PRKCE, 74%; in the assay on PRKCH, 0%. The “%Inh” value with PRKCI turned out to be 19%; in the assay with PRKCQ, 0%; in the assay on PRKD1, 28%; in the assay with PRKD2 it was 5%.
Consider `Cl.Cl.NC[C@H](Cc1ccc(C(F)(F)F)cc1)NC(=O)c1cc(Br)c(-c2ccnc3[nH]ccc23)s1` [GSK1487252], for which the “%Inh” value in the assay with PLK2 was 0%; in the assay on PLK3 it was 0%; in the assay on PLK4, 8%; in the assay on PRKCD, 97.3%; with PRKCE, 97.5%; in the assay on PRKCH, 98%. The “%Inh” value with PRKCI was found to be 17%; with PRKCQ, 88%; with PRKD1, 83%; with PRKD2 it was 57%.
Consider `CNC(=O)c1ccccc1Sc1ccc2c(/C=C/c3ccccn3)n[nH]c2c1`, for which the “%Inh” value stood at 40% in the assay on PLK2; 34% in the assay on PLK3; 97.7% in the assay on PLK4; 4% in the assay with PRKCD; 58% with PRKCE; 0% in the assay with PRKCH. Further, the “%Inh” value in the assay on PRKCI was determined as 9%; in the assay with PRKCQ, 3%; in the assay on PRKD1 it was 0%; in the assay on PRKD2 it was 8%.
On to `Cc1occc1-c1nc(N)c(OC[C@@H](N)Cc2c[nH]c3ccccc23)cc1-c1cc2c(C)n[nH]c2cn1` [GSK1660450], for which the “%Inh” value with PLK2 is 65%; with PLK3, 52%; with PLK4 it was 0%; in the assay with PRKCD, 100%; in the assay with PRKCE, 99.6%; in the assay with PRKCH, 95.7%. Moreover, the “%Inh” value in the assay on PRKCI came to 34%; with PRKCQ, 100%; in the assay on PRKD1, 93.3%; in the assay with PRKD2, 97.4%.
For the molecule `Cl.Cl.Nc1nc(-c2ccc3c(N)n[nH]c3c2)cc(N2CCCC(NC(=O)c3ccccc3)C2)n1` (stereo not shown) [GSK2286775], the “%Inh” value in the assay with PLK2 was determined as 0%; in the assay on PLK3, 1%; in the assay on PLK4, 16%; in the assay with PRKCD, 0%; in the assay with PRKCE, 10%; in the assay on PRKCH, 0%. Moreover, the “%Inh” value with PRKCI is 24%; in the assay on PRKCQ it was 18%; in the assay on PRKD1, 0%; in the assay on PRKD2, 0%.
Take `CC(C)Nc1cc(-c2ccc3c(N)n[nH]c3c2)nc(N)n1` [GSK2221681]: the “%Inh” value in the assay on PLK2, in the assay with PLK3, with PLK4, in the assay with PRKCD, with PRKCE and in the assay with PRKCH was 0% each time. For the same molecule, the “%Inh” value is listed as 11% in the assay with PRKCI, 12% in the assay with PRKCQ, 0% with PRKD1 and 0% in the assay with PRKD2.
Take `Cl.Oc1cc(-c2nc(-c3ccccc3)[nH]c2-c2ccncc2)ccc1Cl` [SB-386023]: the “%Inh” value is given as 33% in the assay with PLK2; 12% with PLK3; 17% with PLK4; 0% with PRKCD; 13% in the assay on PRKCE; 1% with PRKCH. Moreover, the “%Inh” value in the assay on PRKCI came to 0%; in the assay with PRKCQ, 8%; in the assay on PRKD1, 0%; in the assay with PRKD2, 2%.
`Cc1cc(C(=O)Nc2ccc(Oc3ccc4nc(NC(=O)C5CC5)cn4n3)cc2)nn1-c1ccccc1`: the “%Inh” value is 0% in the assay on PLK2; 0% in the assay on PLK3; 0% in the assay on PLK4; 9% in the assay on PRKCD; 0% in the assay on PRKCE; 0% with PRKCH. The “%Inh” value in the assay with PRKCI turned out to be 44%; in the assay with PRKCQ, 0%; in the assay with PRKD1, 0%; with PRKD2, 0%.
In the case of `O=C(NCCNc1ccnc(NCc2ccc(F)cc2)n1)c1cc2ccccc2s1` [GSK1379944], the “%Inh” value in the assay with PLK2 is reported as 0%; with PLK3, 0%; with PLK4, 74%; in the assay on PRKCD, 0%; with PRKCE it was 86%; in the assay on PRKCH, 22%. Further, the “%Inh” value in the assay on PRKCI amounted to 8%; in the assay on PRKCQ it was 39%; with PRKD1 it was 0%; in the assay on PRKD2, 70%.

The record behind these values is publication PMC5540273 (PLoS ONE, 2017).
